The text below walks through data of PubChem BioAssay (NCATS).

Records with an inconclusive call do not appear. Where a call stands in place of a potency, no number is given. The source made the active and inactive calls. The call rests on the fitted dose curve; in most records, active means well fitted inhibition curve with a large enough effect; inconclusive means small, poorly fitted or top-dose-only effect; inactive means flat fitted curve, though single readings scatter.
Potency means the concentration at half of the fitted maximal effect.

This assay is described as follows: P-glycoprotein substrates identified in KB-8-5-11 adenocarcinoma cell line, qHTS therapeutic library screen (AID 1346987). Further: nearly all actives have a fitted effect of over 65% in size. As to conditions: KB-8-5-11 (P-gp overexpressing) viability, CellTiter-Glo, 72 h; series mostly up to 44.5 µM. A digest of the protocol: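 Compounds are pinned in dose-response onto KB-8-5-11 cells (500 cells/well, colchicine-free medium) and left 72 h at 37 degree C. CellTiter-Glo luminescence then yields AC50 values.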
On the technique in general: In qHTS, concentration-response curves come from the screen itself.
Take `CC1CC2OC3(OC2C(C)(C)O)C1C1(C)CCC24CC25CCC(O[C@@H]2OC[C@@H](O)[C@H](O)[C@H]2O)C(C)(C)C5CC=C4C1(C)C3O` (stereo not given in full): the Potency entry is “inactive”. Same read-out and setting: the result for `Cc1ccc(-c2c(C(=O)CF)n(CCCO)c3ncnc(N)c23)cc1` reads “inactive”; that for `Nc1nc2c(ncn2[C@@H]2O[C@H](CO)[C@@H](O)[C@H]2O)c(=O)[nH]1`, “inactive”. Same read-out and setting: to `C/C=C/C(O)C1OC(=O)CC1Nc1ccc(C(=O)O)cc1` (stereo not given) belongs “inactive”; to `C[C@@H]1CN(Cc2ccccc2)C[C@H]1c1nc2c(cnn2C2CCOCC2)c(=O)[nH]1`, “inactive”. Same read-out and setting: the result for `CC[C@]1(O)CC2CN(CCc3c([nH]c4ccccc34)[C@@](C(=O)OC)(c3cc4c(cc3OC)N(C=O)[C@H]3[C@@](O)(C(=O)OC)[C@H](OC(C)=O)[C@]5(CC)C=CCN6CC[C@]43[C@@H]65)C2)C1` (stereo not given in full) reads 2270 nM (active). Take `CC1(C)CCC[C@@]2(C)C1[C@H](OC(=O)/C=C/C=C/C(=O)O)C=C1COC(=O)[C@@]12O` (stereo not given in full): the Potency entry is “inactive”. Same read-out and setting: to `COC(=O)CCC(=O)OC[C@]1(C)CCC[C@@]2(C)C3CC[C@]4(C)C=CC3(CCC12)C4` (stereo not given in full) belongs “inactive”; to `Cc1c(C(=O)N2CCOc3ccc(-c4ccc(N)nc4)cc3C2)ccc(S(C)(=O)=O)c1F`, 10300 nM (active). As for `Cc1ccc(S(=O)(=O)Cc2nc(-c3ccc(C(=O)NCc4cccnc4)cc3)oc2C)cc1`, the Potency is 58 nM (active). Consider `C=C1CCC2C(C)(C(=O)O)CCCC2(C)C1CCC(C)CC(=O)O` (stereo not given), for which the Potency entry was “inactive”.

`OC[C@@]1(O)CO[C@@H](OC[C@H]2O[C@@H](Oc3c[nH]c4ccccc34)[C@H](O)[C@@H](O)[C@@H]2O)[C@@H]1O`: the Potency result was “inactive”. On to `CO[C@@H](C)Cn1c(=O)n(C)c2cnc3ccc(-c4cncc(C(C)(C)O)c4)cc3c21`, for which the Potency is 651 nM (active).

Consider `CO[C@H]1C[C@@H]2CC[C@@H](C)[C@@](O)(O2)C(=O)C(=O)N2CCCC[C@H]2C(=O)O[C@H]([C@H](C)C[C@@H]2CC[C@@H](OP(C)(C)=O)[C@H](OC)C2)CC(=O)[C@H](C)/C=C(\C)[C@@H](O)[C@@H](OC)C(=O)[C@H](C)C[C@H](C)/C=C/C=C/C=C/1C`, for which the Potency result is “inactive”. As to `CC1CCC2(OC1)OC1CC3C4CCC5C[C@@H](O[C@@H]6O[C@H](CO[C@@H]7OC[C@@H](O)[C@H](O)[C@H]7O)[C@H](O)[C@H](O)[C@H]6O)CC[C@]5(C)C4CC[C@]3(C)C1C2C` (stereo not given in full), the Potency result is “inactive”. As to `CC(C)(C)c1ccc(S(=O)(=O)NCc2ccc(C(=O)Nc3cccnc3)cc2)cc1`, the Potency was 1160 nM (active). On the same count and under the same terms, the result for `COc1ccc(C(=O)n2c(C)c(Cc3cccc(O[C@@H](C)C(=O)O)c3)c3cc(OC(F)(F)F)ccc32)cc1` reads “inactive”; that for `CC(O)/C=C/C1OC(=O)CC1Nc1ccc(C(=O)O)cc1` (stereo not given), “inactive”; that for `CC1OC(OC2CCC3(C)C(CCC4(C)C3CC=C3C5CC(C)(C)CCC5(C(=O)OC5OC(CO)C(O)C(O)C5O)CCC34C(=O)O)C2(C)C)C(O)C(O)C1O` (stereo not given), “inactive”. As to `Cc1nc2sc(C(=O)NCc3ccncc3)c(N)c2c(C)c1Cl`, the Potency entry is “inactive”. Same read-out and setting: to `OCc1ccc(O[C@@H]2O[C@H](CO)[C@@H](O)[C@H](O)[C@H]2O)cc1` belongs “inactive”; to `C/C=C/C=C/C(O)=C1\C(=O)[C@]2(C)C3C(C(=O)CC/C=C/C)=C(O)C4(C)C1[C@]1(C)O[C@@]4(O)[C@@]3(C)O[C@@]12O`, “inactive”; to `C=C[C@]1(C)C=C2CCC3C(C)(CCC[C@@]3(C)C(=O)O)C2CC1` (stereo not given in full), “inactive”. Still for that read-out and setting: to `C=C(C(=O)OC)C1C(O)CC2(C)C(=O)CCC(O)(CO)C2C1O` (stereo not given) belongs “inactive”; to `Cc1cccc(Oc2cnc(=O)[nH]c2)c1`, “inactive”. On to `CCOC(=O)CCN(C(=O)c1ccc2c(c1)nc(CNc1ccc(C(=N)N)cc1)n2C)c1ccccn1`, for which the Potency result was “inactive”. In the case of `O=C(O[C@H]1[C@@H]2C[C@@H]3OC[C@](O)([C@@H]1Cl)[C@H]2C(O[C@@H]1O[C@H](CO)[C@@H](O)[C@H](O)[C@H]1O)O3)c1ccc(O)c(O)c1` (stereo not given in full), the Potency entry was “inactive”.

Take `OC[C@H]1O[C@@H](OCCc2ccc(O)cc2)[C@H](O[C@@H]2OC[C@](O)(CO)[C@H]2O)[C@@H](O)[C@@H]1O`: the Potency result was “inactive”. For `C=C(C)C1CCC(C)C12CC(O)C1(C)OC1C2OC(=O)C(N)CCC(=O)O` (stereo not given), the Potency result is “inactive”. As for `CC1OC(OC2C(C)OC(OC3C(O)C(CO)OC(O[C@H]4CC[C@@]5(C)C(CC[C@]6(C)C5CC=C5C7[C@@H](C)[C@H](C)CC[C@]7(C(=O)O)CC[C@]56C(=O)O)C4(C)C)C3O)C(O)C2O)C(O)C(O)C1O` (stereo not given in full), the outcome was “inactive [at 9.29 µM]”.
